The source of these data is the supplement of paper PMC3334620.

The full ranking holds about 33,000 sequences; the median of “E-score (-0.5 to 0.5)” is about -0.043, and the highest 2% start at about 0.37. This is one part of a sample in which the highest values are shown more often than they occur.

This assay has as its target T1, Upc2 (UniProt Q12151).
T1 sequence: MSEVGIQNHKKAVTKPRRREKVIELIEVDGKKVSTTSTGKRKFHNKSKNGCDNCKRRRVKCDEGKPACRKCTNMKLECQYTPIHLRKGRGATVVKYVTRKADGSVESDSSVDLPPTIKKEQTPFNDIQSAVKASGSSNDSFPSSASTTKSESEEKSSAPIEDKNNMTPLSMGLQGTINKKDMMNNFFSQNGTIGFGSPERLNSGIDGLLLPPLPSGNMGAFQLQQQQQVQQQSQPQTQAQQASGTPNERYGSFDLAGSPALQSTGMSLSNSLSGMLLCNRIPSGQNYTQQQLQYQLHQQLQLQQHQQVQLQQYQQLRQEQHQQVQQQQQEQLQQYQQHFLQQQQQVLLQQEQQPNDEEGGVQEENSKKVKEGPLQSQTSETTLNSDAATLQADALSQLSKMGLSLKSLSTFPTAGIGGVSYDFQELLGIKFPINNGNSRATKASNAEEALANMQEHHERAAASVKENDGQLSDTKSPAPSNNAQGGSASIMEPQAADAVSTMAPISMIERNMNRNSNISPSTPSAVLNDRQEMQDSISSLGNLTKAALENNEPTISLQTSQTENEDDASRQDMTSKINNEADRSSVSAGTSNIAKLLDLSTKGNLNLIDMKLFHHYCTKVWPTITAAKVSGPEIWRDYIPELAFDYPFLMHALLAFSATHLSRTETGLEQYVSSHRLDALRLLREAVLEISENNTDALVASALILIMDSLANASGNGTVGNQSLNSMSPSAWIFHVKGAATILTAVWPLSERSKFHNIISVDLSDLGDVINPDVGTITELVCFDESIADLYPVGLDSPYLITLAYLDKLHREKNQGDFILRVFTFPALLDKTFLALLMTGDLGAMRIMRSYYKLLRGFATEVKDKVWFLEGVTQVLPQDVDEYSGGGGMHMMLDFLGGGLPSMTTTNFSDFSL
The assay is described as follows: PBM E-score (8-mer binding enrichment) (E-score (-0.5 to 0.5)); higher = stronger / more preferred TF binding. As to conditions: protein concentration: 200 nM; construct: GST-full length. As to the method: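 Universal 'all 10-mer' protein binding microarrays (Agilent AMADID 015681) probed with GST-tagged S. cerevisiae TFs (full-length or DBD) made by in vitro transcription/translation (PURExpress), about 100-200 nM. Bound TF was detected with fluorescent anti-GST. Each ungapped 8-mer (which stands for itself and its reverse complement) is scored by the PBM enrichment score (E-score), a modified Wilcoxon-Mann-Whitney statistic from -0.5 to +0.5, computed with the Universal PBM Analysis Suite. Scale: above 0.35 generally sequence-specific binding.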
For the sequence CCACTGTA, the “PBM E-score” value is 0.0804.
Regarding GCGCTTAA, the “PBM E-score” value is 0.173.
In the case of CAGCACAA it was 0.0156.
Then AGTACCCA, with -0.131.
Regarding ATCGTAGA, the “PBM E-score” value is 0.337.
As for GTAAGCGA, the “PBM E-score” value was 0.388.
As for CTCTCGTA, the “PBM E-score” value was found to be 0.453.
Regarding GTTAAAAA, the “PBM E-score” value was determined as 0.11.
Regarding AATTGAGC, the “PBM E-score” value was -0.0691.
For AAGATGCC, the “PBM E-score” value came out at 0.00959.
On to GATACGAA, for which the “PBM E-score” value is 0.454.
Regarding CAGCCTCA, the “PBM E-score” value is -0.0411.
As to GCTCGTGA, the “PBM E-score” value was 0.00182.
For CTCCACCA, the “PBM E-score” value was -0.177.
On to CGACTCTA, for which the “PBM E-score” value is 0.0472.
On to AAGAACGG, for which the “PBM E-score” value came out at 0.0306.
Consider CCAGAGGA, for which the “PBM E-score” value worked out at -0.256.
For the sequence CTCGGCGC, the “PBM E-score” value was 0.069.
In the case of GGTTCAAC, the “PBM E-score” value was 0.0526.
As for TTACGAAA, the “PBM E-score” value was 0.41.
In the case of GACGACGC, the “PBM E-score” value turned out to be 0.0643.
Regarding CTTTCGGA, the “PBM E-score” value came to -0.11.
For GAAACGGC, the “PBM E-score” value turned out to be 0.187.
Then ACGAGGAC, with 0.384.
On to GGTATGGA, for which the “PBM E-score” value was -0.146.
Take ACTCGTTC: the “PBM E-score” value came out at 0.46.
Consider GATACGCC, for which the “PBM E-score” value was 0.189.
Turning to AGACGGCG, the “PBM E-score” value was determined as -0.0186.
As for AGGAACGG, the “PBM E-score” value was 0.322.
As for CACCACCC, the “PBM E-score” value was -0.124.
Take CAGCACGG: the “PBM E-score” value was -0.256.
Then ACGGTACT, with 0.0352; and CGTTTGCA, with 0.395.
In the case of GGTTATAC, the “PBM E-score” value worked out at 0.383.
For CCGCTGGC, the “PBM E-score” value is -0.258.
Turning to ATTTGCGC, the “PBM E-score” value was determined as 0.024.
Regarding AACGAGTG, the “PBM E-score” value is 0.414.
Then CACGACGG, with 0.129.
Regarding ACGACGGG, the “PBM E-score” value stood at 0.415.
For AATTATGC, the “PBM E-score” value was 0.0912.
In the case of CAACCAGC it was -0.203; in that of TCGCCGCA, -0.0606.
In the case of ACGATACG, the “PBM E-score” value came to 0.391.
For the sequence AACGACTA, the “PBM E-score” value came out at 0.379.
For CTGGGGCA, the “PBM E-score” value was -0.2.
In the case of GACGAGTC, the “PBM E-score” value is 0.0657.
As for AGTTACGC, the “PBM E-score” value was 0.0981.
In the case of ACGAGCTC it was 0.404; in that of CATATATC, 0.114; in that of GTACGCGA, 0.347.
Then CGGGATAC, with 0.18.
On to AACGTCGA, for which the “PBM E-score” value worked out at 0.202.
Then CCGTTTCG, with 0.255; and GGTACGAA, with 0.459; and TCTTGAAA, with 0.0803.
In the case of CGTAAACA it was 0.39; in that of CGGGAACC, -0.12.
Regarding AACGAAGG, the “PBM E-score” value was found to be 0.401.
As for CATGAGGC, the “PBM E-score” value is -0.218.
For GGACTACA, the “PBM E-score” value was determined as -0.219.
With ATTCTAAC, the “PBM E-score” value is -0.125.
Regarding ACTGTACC, the “PBM E-score” value worked out at -0.077.
As for ACAGATGC, the “PBM E-score” value is -0.00973.
For the sequence AAGCGATA, the “PBM E-score” value is 0.205.
In the case of CAAATCTG it was -0.272; in that of CTTGCACC, 0.0237; in that of AATTAACG, 0.272.
With ATTGTTGG, the “PBM E-score” value is -0.153.
As to GAGTAACC, the “PBM E-score” value was 0.101.
GGGTTACC: the “PBM E-score” value was 0.0304.
GGATTGTA: the “PBM E-score” value is 0.107.
As to GCGACGGA, the “PBM E-score” value stood at 0.0438.
ATTACGTG: the “PBM E-score” value was -0.118.
CCCCGTAA: the “PBM E-score” value was determined as 0.308.
Take AACGTACC: the “PBM E-score” value was 0.256.
Turning to AAGGTACG, the “PBM E-score” value came to 0.393.
For the sequence AAACGGCA, the “PBM E-score” value came to 0.37.
In the case of CGTAACCA, the “PBM E-score” value is 0.223.
As for CTAAGCTA, the “PBM E-score” value is 0.015.
As for AAACCTGT, the “PBM E-score” value was 0.225.
Then GGTCTGAA, with 0.0866.
On to CAACGATG, for which the “PBM E-score” value worked out at 0.0412.
For AGAGGGTG, the “PBM E-score” value stood at -0.171.
Then CATGGACA, with -0.178; and ATGCAACG, with 0.113; and ACGACGGC, with 0.333.
